Experimental findings from PubChem BioAssay (NCATS) are described below.

Each structure is given as a SMILES string. Records with an inconclusive call do not appear. A call without a number means that no potency is given here. Calls of active or inactive are those of the source. The call rests on the fitted dose curve.

Sequence of Nucleoprotein (Lymphocytic choriomeningitis virus (strain Armstrong)) (P09992 whole entry, looked up): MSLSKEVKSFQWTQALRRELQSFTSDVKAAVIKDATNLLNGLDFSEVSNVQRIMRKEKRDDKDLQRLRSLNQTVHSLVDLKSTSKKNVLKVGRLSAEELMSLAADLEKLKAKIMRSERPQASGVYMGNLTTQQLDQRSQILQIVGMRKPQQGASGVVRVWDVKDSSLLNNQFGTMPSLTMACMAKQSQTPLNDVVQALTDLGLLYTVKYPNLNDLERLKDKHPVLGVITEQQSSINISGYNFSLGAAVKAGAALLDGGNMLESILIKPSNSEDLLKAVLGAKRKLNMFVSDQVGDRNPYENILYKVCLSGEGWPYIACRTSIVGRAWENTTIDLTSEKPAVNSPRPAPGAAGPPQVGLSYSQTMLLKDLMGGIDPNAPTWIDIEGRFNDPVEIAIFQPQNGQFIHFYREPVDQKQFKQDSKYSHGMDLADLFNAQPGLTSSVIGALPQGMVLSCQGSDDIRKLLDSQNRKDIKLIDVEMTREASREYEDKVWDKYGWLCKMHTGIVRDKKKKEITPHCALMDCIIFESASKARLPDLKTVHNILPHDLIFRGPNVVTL

This test addresses Nucleoprotein (Lymphocytic choriomeningitis virus (strain Armstrong)) (UniProt P09992). Description: qHTS for Inhibitors of the Functional Ribonucleoprotein Complex (vRNP) of Lymphocytic Choriomeningitis Arenaviruses (LCMV): LCMV Primary Screen - GLuc reporter signal (AID 1347086). Further: nearly all actives have a fitted effect of over 70% in size. The conditions noted are these: LCMV minigenome vRNP cell assay, Gaussia luciferase reporter; series mostly up to 57.5 µM. Background: qHTS replaces the single test concentration by a dilution series.
Take `C=CC[C@]12C[C@@H](OC)C(=O)C=C1O[C@@H](c1ccc(OC)c(OC)c1)[C@H]2C`: the Potency entry was “inactive”. As to `C/C=C/C=C/CO`, the Potency result is “inactive”. `CC1=CC=C(C(C)C)CC1`: the Potency result is “inactive”. The same measure for `CC(C)(O)[C@H](O)COc1c2occc2cc2ccc(=O)oc12`: “inactive”.

Take `C#CCCC/C(=C\C(=O)N(C)[C@H](C(=O)N(C)[C@H](C(=O)N(C)[C@H](C(=O)N(C)[C@H](C(N)=O)C(C)C)C(C)C)C(C)C)C(C)C)OC`: the Potency entry was “inactive”. The same measure for `O=C(CCCO)CCCCCCCCC[C@H]1N[C@H](CO)[C@@H](O)[C@@H]1O`: “inactive”. The same measure for `C=C(C)C(O)COc1c2occc2c(OC)c2ccc(=O)oc12` (stereo unspecified): “inactive”; for `CC1(C)OC2CC3C4CC(F)C5=CC(=O)C=CC5(C)C4C(O)CC3(C)[C@]2(C(=O)CO)O1` (stereo partly specified): “inactive”. As for `N#CC(=C(O)c1ccc(Cl)cc1Cl)c1nc2cc(Cl)ccc2c(=O)[nH]1`, the Potency result is “inactive”. As for `C/C(=C/CCC(C)(O)C1CC[C@@]2(C)[C@@H]3CC=C4[C@@H](CC[C@H](O[C@H]5O[C@@H](CO)[C@H](O)[C@@H](O)[C@@H]5O)C4(C)C)[C@]3(C)C(=O)C[C@]12C)CO[C@@H]1O[C@H](CO)[C@@H](O)[C@H](O)[C@H]1O` (stereo partly specified), the Potency entry is “inactive”. The same measure for `O=C(O)CC(=O)Nc1ccccc1C(=O)O`: “inactive”.
